Data from PubChem BioAssay (NCI).
This is part of a sample that, as a whole, favours compounds with a hit. Of some 83,000 tested, about 20% had one in any assay.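 Method: cells in 96-well plates; compound added at one concentration; 48 h incubation; percent growth measured; values under 10 scored active.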 Activity calls are given as the source filed them.

What was measured:
Experiment in all cases: NCI-60 one-dose screen, 48 h (100 = growth as untreated, 0 = no growth, -100 = all killed)
Conditions in all cases: 10 µM unless noted
HCT-15 colon = tested on: HCT-15 colon
HT29 colon = tested on: HT29 colon
SNB-75 CNS = tested on: SNB-75 CNS
U251 CNS = tested on: U251 CNS
PC-3 prostate = tested on: PC-3 prostate
UACC-62 melanoma = tested on: UACC-62 melanoma
LOX IMVI melanoma = tested on: LOX IMVI melanoma
SK-MEL-28 melanoma = tested on: SK-MEL-28 melanoma
SNB-19 CNS = tested on: SNB-19 CNS
SK-MEL-5 melanoma = tested on: SK-MEL-5 melanoma

Measured: growth

CO[C@H]1/C=C/O[C@@]2(C)Oc3c(C)c(O)c4c(O)c(c(/C=N/N5C(C)CN(Cc6ccc(C#N)cc6)CC5C)c(O)c4c3C2=O)NC(=O)/C(C)=C\C=C\[C@H](C)[C@H](O)[C@@H](C)[C@@H](O)[C@@H](C)[C@H](OC(C)=O)[C@@H]1C (some centres not stated)
active: UACC-62 melanoma 3.13%
inactive: HCT-15 colon 25% | HT29 colon 26.4% | SNB-75 CNS 56.7% | U251 CNS 34.9% | PC-3 prostate 13.1% | LOX IMVI melanoma 52.5% | SK-MEL-28 melanoma 46.3%

Cc1ccc(S(=O)(=O)NCCN2c3nc4ccccc4cc3Sc3cc4ccccc4nc32)cc1
inactive: HCT-15 colon 103% | HT29 colon 56.1% | SNB-19 CNS 64.3% | U251 CNS 34.4% | PC-3 prostate 77.3% | SK-MEL-5 melanoma 82.7% | UACC-62 melanoma 66.9% | LOX IMVI melanoma 66.5% | SK-MEL-28 melanoma 87.8%

CCOC(=O)N1CCC(N=C2CSc3nnc(-c4cc(C(F)(F)F)cc(C(F)(F)F)c4)n3N2)CC1
active: HT29 colon -3.65% | PC-3 prostate 2.55% | SK-MEL-5 melanoma -67.5%
inactive: HCT-15 colon 25.2% | SNB-19 CNS 58.2% | U251 CNS 22.6% | UACC-62 melanoma 32.6% | LOX IMVI melanoma 16.5% | SK-MEL-28 melanoma 44.5%

COc1cccc(/C=C2\Cc3ccccc3C2=O)c1
inactive: HCT-15 colon 100% | HT29 colon 100% | SNB-75 CNS 104% | PC-3 prostate 87.5% | SK-MEL-5 melanoma 100% | UACC-62 melanoma 98.9% | LOX IMVI melanoma 99.5% | SK-MEL-28 melanoma 113%

C[C@H]1O[C@@H](O[C@H]2[C@@H](O)C[C@H](O[C@H]3[C@@H](O)C[C@H](O[C@H]4CC[C@]5(C)C6CC[C@]7(C)[C@@H](C8=CC(=O)OC8)CC[C@]7(O)C6CC[C@@H]5C4)O[C@@H]3C)O[C@@H]2C)C[C@H](O)[C@@H]1O (some centres not stated)
active: HCT-15 colon -85.6% | HT29 colon -89.8% | SNB-75 CNS -80.8% | U251 CNS -100% | SK-MEL-5 melanoma -100% | UACC-62 melanoma -82.4% | LOX IMVI melanoma -100% | SK-MEL-28 melanoma -51.5%

CN(C)CCC(=O)Nc1ccc(-n2cc(-c3cccc(NC(=S)Nc4cccc(-c5cn(-c6ccc(NC(=O)CCN(C)C)cc6)nn5)c4)c3)nn2)cc1
inactive: HCT-15 colon 92.5% | HT29 colon 28.4% | SNB-75 CNS 119% | U251 CNS 70.9% | PC-3 prostate 89% | SK-MEL-5 melanoma 97.2% | UACC-62 melanoma 114% | LOX IMVI melanoma 19.3% | SK-MEL-28 melanoma 133%

C[C@@H]1C[C@@H]([C@@H](CC2CC(=O)NC(=O)C2)OC(=O)CC(=O)c2ccccc2)C(=O)[C@@H](C)C1
active: HCT-15 colon 8.97% | SK-MEL-5 melanoma 7.03%
inactive: HT29 colon 10.4% | SNB-19 CNS 18.9% | U251 CNS 14.7% | PC-3 prostate 12.3% | UACC-62 melanoma 11.2% | LOX IMVI melanoma 11.3% | SK-MEL-28 melanoma 13.5%

OCCN1CCN(CCCN2c3ccccc3Sc3ccc(C(F)(F)F)cc32)CC1
inactive: HCT-15 colon 18.3% | SNB-75 CNS 46.3% | PC-3 prostate 20.4%
active: HT29 colon -43% | SK-MEL-5 melanoma -93.3% | UACC-62 melanoma -55.5% | LOX IMVI melanoma -41.6% | SK-MEL-28 melanoma -86.6%

O=C1/C(=C\c2coc3ccccc3c2=O)c2ccccc2N1c1c(Cl)cccc1Cl
inactive: HCT-15 colon 24.7% | HT29 colon 47.6% | SNB-75 CNS 62.7% | U251 CNS 36% | PC-3 prostate 31.8% | UACC-62 melanoma 36.6% | LOX IMVI melanoma 37.1% | SK-MEL-28 melanoma 47.3%

NS(=O)(=O)N(c1cc(C(F)(F)F)cc(C(F)(F)F)c1)C1CCN(Cc2ccc(C(F)(F)F)cc2)CC1
active: HT29 colon 5.92% | SNB-75 CNS -4.94%
inactive: HCT-15 colon 45.7% | U251 CNS 33% | PC-3 prostate 26% | UACC-62 melanoma 24.3% | LOX IMVI melanoma 23.5% | SK-MEL-28 melanoma 55.4%

COC(=O)c1cc2c(/C=C3/NC(=S)NC3=O)coc2n1C
inactive: HCT-15 colon 90.3% | HT29 colon 116% | SNB-75 CNS 79.4% | U251 CNS 70.7% | PC-3 prostate 66.7% | SK-MEL-5 melanoma 96.5% | UACC-62 melanoma 86.6% | LOX IMVI melanoma 98.2% | SK-MEL-28 melanoma 97%

O=C(CNC(=O)c1cccc2ccccc12)Nc1ccccc1Oc1ccc(O)cc1
inactive: HCT-15 colon 27.4% [5 µM] | SNB-19 CNS 51.9% [5 µM] | U251 CNS 20.8% [5 µM] | PC-3 prostate 31.1% [5 µM] | SK-MEL-5 melanoma 27.7% [5 µM] | UACC-62 melanoma 55% [5 µM] | LOX IMVI melanoma 40.9% [5 µM] | SK-MEL-28 melanoma 59.9% [5 µM]
active: HT29 colon 4.1% [5 µM]

N#CC(C#N)C(C#N)C#N
inactive: HCT-15 colon 103% | HT29 colon 97% | SNB-19 CNS 114% | U251 CNS 93.6% | PC-3 prostate 90.4% | SK-MEL-5 melanoma 103% | UACC-62 melanoma 98.6% | LOX IMVI melanoma 104% | SK-MEL-28 melanoma 110%

CCCCCCCC[Si](OCC)(OCC)OCC
inactive: HCT-15 colon 107% | HT29 colon 103% | SNB-19 CNS 100% | U251 CNS 98.9% | PC-3 prostate 91.5% | SK-MEL-5 melanoma 111% | UACC-62 melanoma 104% | LOX IMVI melanoma 103% | SK-MEL-28 melanoma 104%

O=C1NC(=O)/C(=C/c2ccc(Cl)cc2Cl)N1
inactive: HCT-15 colon 103% | HT29 colon 121% | SNB-19 CNS 107% | U251 CNS 102% | PC-3 prostate 96.5% | SK-MEL-5 melanoma 108% | UACC-62 melanoma 102% | LOX IMVI melanoma 97.3% | SK-MEL-28 melanoma 109%

COc1c(Br)cc(C(c2cc(Br)c(OC)c(Br)c2)c2ccccc2C(=O)O)cc1Br
inactive: HCT-15 colon 115% | HT29 colon 100% | SNB-75 CNS 76.7% | PC-3 prostate 89.9% | SK-MEL-5 melanoma 100% | UACC-62 melanoma 97.9% | LOX IMVI melanoma 96.6% | SK-MEL-28 melanoma 112%

COC(=O)C1(NC(=O)CNC(=O)OCc2ccccc2)CCCC1
inactive: HCT-15 colon 103% | HT29 colon 108% | SNB-75 CNS 88.4% | U251 CNS 105% | PC-3 prostate 103% | SK-MEL-5 melanoma 100% | UACC-62 melanoma 92.3% | LOX IMVI melanoma 97.3% | SK-MEL-28 melanoma 102%

C/C(=C\CCc1ccsc1)CC/C=C(\C)CCCN1CCSCC1
inactive: HCT-15 colon 82.5% | HT29 colon 88.1% | SNB-75 CNS 101% | U251 CNS 88.5% | PC-3 prostate 80.4% | SK-MEL-5 melanoma 77.2% | UACC-62 melanoma 77% | SK-MEL-28 melanoma 94.6%

CCC(=O)Nc1cc2c(cc1Cl)-c1ccccc1C2
inactive: HCT-15 colon 94.9% | HT29 colon 114% | SNB-75 CNS 83.1% | U251 CNS 96.4% | PC-3 prostate 80.5% | UACC-62 melanoma 84.8% | LOX IMVI melanoma 88.2% | SK-MEL-28 melanoma 122%
